Our source for the outcome values is PubChem BioAssay (EPA / NIEHS).

Records with an inconclusive call do not appear. The source made the active and inactive calls. The calls were made as follows: active = hit-call score of the fitted dose curve at least 0.9, where 1 is the maximum; inconclusive = response in the unintended direction; inactive = score below 0.9.

Read-out in this assay: alkyl and aryl transferase (GSTA2), GSTA2 (gene 2939)
The assay can be described thus: CLD_GSTA2_24hr: CellzDirect (CLD) Gene Expression Assay for alkyl and aryl transferase (GSTA2) at 24 hours (AID 2283693). As to the method: CLD_24hr is a cell-based, multiplexed-readout assay that uses hepatocyte, a human liver primary cell, with measurements taken at 24 hours after chemical dosing in a 96-well plate.CLD_GSTA2_24hr is one of 16 assay component(s) measured or calculated from the CLD_24hr assay. It is designed to make measurements of mRNA induction, a form of inducible reporter, as detected with chemiluminescence signals by Quantitative Nuclease Protection Assay (qNPA) technology.Data from the assay component CLD_GSTA2_24hr was analyzed at the endpoint, CLD_GSTA2_24hr, in the positive analysis fitting direction relative to DMSO as the negative control and baseline of activity. Using a type of inducible reporter, gain-of-signal activity can be used to understand changes in the reporter gene as they relate to the gene GSTA2. Furthermore, this assay endpoint can be referred to as a primary readout. To generalize the intended target to other relatable targets, this assay endpoint is annotated to the transferase intended target family, where subfamily is alkyl and aryl transferase.
Human hepatocyte cultures were treated daily for two consecutive days with fresh dosing solutions containing appropriate concentrations of the 320 ToxCast chemicals (chemical identities were blinded to CellzDirect and other ToxCast collaborators), vehicle control (0.2% DMSO), and positive control inducers as summarized in Table 1. Due to the large number of treatment groups and chemicals examined, the ToxCast chemicals were divided into two groups (spanning two independent cultures of hepatocytes from separate donor preparations (Hu778: ToxCast plates 1 and 2; Hu776: ToxCast plates 3 and 4). Each preparation of human hepatocyte cultures was treated with respective vehicle control, medium only control, set of six positive controls/reference chemicals for the five hepatic receptor pathways, and a subset of eight of the ToxCast chemicals (indoxacarb, pyrithiobac-sodium, norflurazon, cyhalofop-butyl, methomyl, thiram, acetochlor, and propiconazole). These replicate data, coupled with internal replicates designed within the blinded ToxCast chemical library, provided additional data to evaluate interindividual differences between hepatocyte preparations and their potential impact on chemical profiles.Cell morphology and integrity were evaluated using phase-contrast microscopy as an indicator of hepatocyte cell health (Tyson & Green, 1987). Cultures for each treatment group (i.e., media, vehicle [0.2% DMSO], positive control inducers [multiple concentrations], and the ToxCast chemicals [multiple concentrations]) were observed and cell morphology was assessed relative to vehicle control cultures at each harvest time point (0, 6, 24, or 48 h). […] Images were evaluated at the conclusion of the study to assess changes in cell integrity and account for the effects of chemical exposure on uncharacteristic changes in concentration-dependent gene expression profiles. The results from these determinations of apparent cytotoxicity were annotated (yes/no) alongside the corresponding qNPA data for reference.At the conclusion of each treatment period, hepatocyte cultures (96-well) were washed with 1 volume of HBSS, lysed by addition of 25 ul ArrayPlate lysis buffer (HTG, Tucson, AZ), and 70 ul/well of Denaturation Oil, denatured by incubation at 95C for 10 min, and frozen at approximately -70C until analysis by nuclease protection assay (qNPA) (Roberts et al., 2007). For qNPA analysis, cell lysates were thawed at 50C for approximately 30 min, qNPA probes were added, and samples were incubated at 95C for 10 min to begin the detection process by denaturing the target RNA, dissociating the duplexes and secondary structure hybridization. At the conclusion of the hybridization period, S1 nuclease reagent was added to each sample to digest all nonprotected nucleotides at 50C for 60-90 min. […]
With `CCOP(=O)(OCC)Oc1nc(Cl)c(Cl)cc1Cl`, the result was inactive. On to `COc1cc(Cl)c(OC)cc1Cl`, for which the outcome was inactive. Turning to `COCc1cnc(C2=NC(C)(C(C)C)C(=O)N2)c(C(=O)O)c1` (stereo not given), the outcome was inactive. As to `CCCN(CC)CC1COC2(CCC(C(C)(C)C)CC2)O1` (stereo not given), the molecule was classed as inactive. Regarding `CC(C)C1(C)N=C(c2ncccc2C(=O)O)NC1=O` (stereo not given), the call was inactive. Take `CC1(C)C(C(=O)OC(C#N)c2cccc(Oc3ccccc3)c2)C1(C)C` (stereo not given): the call was inactive. As to `Clc1nc(Cl)nc(Nc2ccccc2Cl)n1`, the molecule was classed as inactive. `Cc1cnc(C2=NC(C)(C(C)C)C(=O)N2)c(C(=O)O)c1` (stereo not given): the outcome was inactive. To `CC1(C)CON(Cc2ccccc2Cl)C1=O` belongs “inactive”; to `O=P(O)(O)CCCl`, “inactive”.

`N#Cc1c(Cl)cccc1Cl`: the outcome was inactive. To `Clc1cccc(C(Cl)(Cl)Cl)n1` belongs “inactive”; to `O=c1n(Cl)c(=O)n(Cl)c(=O)n1Cl`, “inactive”; to `CS(=O)(=O)c1cc(C(F)(F)F)ccc1C(=O)c1cnoc1C1CC1`, “inactive”.

In the case of `Cn1c(-c2ccccc2)cc(-c2ccccc2)[n+]1C`, the result was inactive.

Take `CCCCC(C#N)(Cn1cncn1)c1ccc(Cl)cc1` (stereo not given): the molecule was classed as inactive. To `COC(=O)NS(=O)(=O)c1ccc(N)cc1` belongs “inactive”; to `CC(C)N1C(=O)c2ccccc2NS1(=O)=O`, “inactive”; to `CSC(=O)c1c(C(F)F)nc(C(F)(F)F)c(C(=O)SC)c1CC(C)C`, “inactive”. As to `CC1(C)C(C=C(Cl)Cl)C1C(=O)OC(C#N)c1cccc(Oc2ccccc2)c1` (stereo not given), the outcome was inactive. `COCC(C)N(C(=O)CCl)c1c(C)csc1C` (stereo not given): the outcome was inactive.

For `CNC(=O)Oc1cccc2ccccc12`, the outcome was inactive. As to `Cc1c(COC(=O)[C@@H]2[C@H](/C=C(\Cl)C(F)(F)F)C2(C)C)cccc1-c1ccccc1`, the call was inactive. On to `CC(C)=CC1C(C(=O)OCc2coc(Cc3ccccc3)c2)C1(C)C` (stereo not given), for which the call was inactive. `CCOc1nc(C(Cl)(Cl)Cl)ns1`: the call was inactive. For the molecule `CN=C=S`, the molecule was classed as inactive. In the case of `COP(=S)(OC)SCn1nnc2ccccc2c1=O`, the result was inactive. To `COC(=O)N(C(=O)N1CO[C@@]2(C(=O)OC)Cc3cc(Cl)ccc3C2=N1)c1ccc(OC(F)(F)F)cc1` belongs “inactive”; to `COc1ccc(-c2ccccc2)cc1NNC(=O)OC(C)C`, “inactive”. In the case of `COP(=S)(OC)Oc1ccc([N+](=O)[O-])c(C)c1`, the molecule was classed as inactive. To `COP(=O)(OC)O/C(C)=C/C(=O)N(C)C` belongs “inactive”. To `CCSC(=O)N1CCCCCC1` belongs “inactive”. In the case of `N#CN=C1SCCN1Cc1ccc(Cl)nc1`, the call was inactive. As for `CO/N=C(/C1=NOCCO1)c1ccccc1Oc1ncnc(Oc2ccccc2Cl)c1F`, the outcome was inactive. For `CNC(=O)N(C)c1nnc(C(C)(C)C)s1`, the outcome was inactive.

For the molecule `CCOP(=S)(OCC)Oc1nc(Cl)n(C(C)C)n1`, the molecule was classed as inactive. Turning to `CCCCOCN(C(=O)CCl)c1c(CC)cccc1CC`, the call was inactive. To `COCC(=O)N(c1c(C)cccc1C)C(C)C(=O)OC` (stereo not given) belongs “inactive”. As for `O=C1C2CC=CCC2C(=O)N1SC(Cl)(Cl)Cl` (stereo not given), the outcome was inactive. On to `C=C(C)CN(CC)c1c([N+](=O)[O-])cc(C(F)(F)F)cc1[N+](=O)[O-]`, for which the call was inactive.
